Among all 67,000 compounds or so, about 300 (0.45%) showed an effect of 50% or more. For the sample, strong results were picked, then their nearest neighbours and some compounds at random.
These molecules were tested against Polyketide synthase Pks13 (Mycobacterium tuberculosis (strain ATCC 25618 / H37Rv)) (UniProt I6X8D2) (assay: Mycobacterium tuberculosis Polyketide synthase 13 Thioesterase (PKS13)). Conditions: 30 µM.
Assay type: functional
Set-up: scale not given: in the data most compounds retested in dose-response had high values

Sequence of Polyketide synthase Pks13 (Mycobacterium tuberculosis (strain ATCC 25618 / H37Rv)) (I6X8D2 whole entry): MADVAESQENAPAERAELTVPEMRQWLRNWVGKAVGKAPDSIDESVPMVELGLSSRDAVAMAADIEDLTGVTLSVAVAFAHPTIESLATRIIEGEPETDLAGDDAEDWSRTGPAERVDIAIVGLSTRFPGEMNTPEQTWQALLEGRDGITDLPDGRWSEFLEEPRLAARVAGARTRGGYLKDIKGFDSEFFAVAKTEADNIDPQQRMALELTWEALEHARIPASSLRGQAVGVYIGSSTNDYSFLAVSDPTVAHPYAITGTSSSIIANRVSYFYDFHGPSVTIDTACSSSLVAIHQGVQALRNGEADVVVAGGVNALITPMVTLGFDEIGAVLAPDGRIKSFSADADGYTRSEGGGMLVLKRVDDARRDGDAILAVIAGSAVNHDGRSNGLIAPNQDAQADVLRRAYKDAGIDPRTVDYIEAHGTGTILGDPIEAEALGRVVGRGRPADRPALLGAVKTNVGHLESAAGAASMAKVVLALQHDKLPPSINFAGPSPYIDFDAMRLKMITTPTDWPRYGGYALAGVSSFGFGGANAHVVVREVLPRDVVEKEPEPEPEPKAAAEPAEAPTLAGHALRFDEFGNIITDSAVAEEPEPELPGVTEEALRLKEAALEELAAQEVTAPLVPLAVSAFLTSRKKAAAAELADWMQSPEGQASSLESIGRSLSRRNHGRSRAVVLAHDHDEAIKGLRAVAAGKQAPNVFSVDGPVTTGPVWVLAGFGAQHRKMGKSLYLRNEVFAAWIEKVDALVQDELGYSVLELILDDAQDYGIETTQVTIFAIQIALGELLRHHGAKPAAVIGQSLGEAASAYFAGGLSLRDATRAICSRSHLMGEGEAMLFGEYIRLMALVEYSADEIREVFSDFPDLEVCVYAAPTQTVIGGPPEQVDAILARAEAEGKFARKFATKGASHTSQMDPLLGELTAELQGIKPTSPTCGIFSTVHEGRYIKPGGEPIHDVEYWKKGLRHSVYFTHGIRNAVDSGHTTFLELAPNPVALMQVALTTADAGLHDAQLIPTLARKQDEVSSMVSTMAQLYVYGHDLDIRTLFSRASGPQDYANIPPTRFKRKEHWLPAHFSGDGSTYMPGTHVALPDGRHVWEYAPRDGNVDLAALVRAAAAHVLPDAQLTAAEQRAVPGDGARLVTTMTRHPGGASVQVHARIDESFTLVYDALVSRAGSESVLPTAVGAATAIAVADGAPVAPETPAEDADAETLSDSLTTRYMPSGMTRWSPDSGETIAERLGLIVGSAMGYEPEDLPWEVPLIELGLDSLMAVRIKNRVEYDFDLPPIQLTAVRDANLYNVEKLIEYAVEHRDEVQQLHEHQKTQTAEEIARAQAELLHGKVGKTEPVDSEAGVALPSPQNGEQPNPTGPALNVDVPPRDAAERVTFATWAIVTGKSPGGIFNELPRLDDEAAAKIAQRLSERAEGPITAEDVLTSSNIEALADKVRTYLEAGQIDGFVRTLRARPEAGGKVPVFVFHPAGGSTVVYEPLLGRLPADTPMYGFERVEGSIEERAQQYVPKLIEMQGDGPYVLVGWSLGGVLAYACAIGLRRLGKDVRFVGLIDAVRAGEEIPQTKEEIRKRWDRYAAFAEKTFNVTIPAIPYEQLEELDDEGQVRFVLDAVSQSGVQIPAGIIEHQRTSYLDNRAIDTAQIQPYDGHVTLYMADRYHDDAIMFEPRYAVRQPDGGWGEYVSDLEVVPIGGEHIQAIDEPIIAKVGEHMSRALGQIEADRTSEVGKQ

Row | SMILES | Percent Effect [%]
1 | CN(CCc1cccs1)C(=O)Nc1ccc2c(c1)C(=O)N(C)CC2 | 31.9
2 | O=C([C@H]1CC[C@@H]2[C@@H](CCN2c2ncccn2)O1)N1CCCCO1 | 4.55
3 | CC(C)CN1CCN(Cc2nc3c(s2)CCCC3)[C@H]2CS(=O)(=O)C[C@H]21 | 3.91
4 | Cc1ccc(C(=O)N2CCN(c3ncnc4nc(N)ccc34)CC2)o1 | 65.6
5 | CC(C)c1cc(CN2CCNCC2)no1 | 18.9
6 | CN1C(=O)[C@H]2CC[C@@H]1CN(c1ncnc3ccsc13)C2 | 38.1
7 | N#Cc1cccnc1N1CCCC(CO)(Cc2cccc(Cl)c2)C1 (stereo unspecified) | 96.8
8 | CCC[C@H]1CN(S(C)(=O)=O)C[C@@H]1NC(=O)c1ccc(COC)cc1 | 125
9 | CCOC(=O)N1CCN(C(=O)c2cc(OCC)c3ccoc3c2)CC1 | 22.8
10 | O=C(Nc1ccccc1)N1C[C@@H]2OCCN(C(=O)c3ccco3)[C@@H]2C1 | -42.5
11 | CCOc1cc(C(=O)n2cccn2)cc(OCC)c1OCC | 21.5
12 | CCn1c(SCC(=O)N2CCCC2)nc2cc(C)[nH]c2c1=O | 54.6
13 | CCN1CCC(CNCc2c[nH]nc2C(C)(C)C)C1 (stereo unspecified) | -27.2
14 | CCc1nc2n(n1)CC(NCc1ncc(-c3ccccc3)o1)CC2 (stereo unspecified) | 108
15 | CC(C)c1n[nH]c(C(=O)Nc2ccccn2)c1Br | -9.25
16 | Cc1cc(S(=O)(=O)Nc2cccc(OC(F)F)c2)sc1C(=O)O | 72.8

Row | SMILES | Percent Effect [%]
17 | O=C(c1ccccc1F)N1CC[C@@H]2CN(c3ncccn3)CCO[C@@H]2C1 | 12
18 | Cc1ccnc(OC[C@]23COC[C@H]2CN(C(=O)c2cnccn2)C3)n1 | -10.7
19 | Cc1nn(C)cc1-c1ccnc(N(C)Cc2ccc(F)cc2)n1 | -13.2
20 | COc1ccccc1CN1C(=O)O[C@@H]2CN(c3ccccn3)C[C@@H]21 | 4.73
21 | Cn1cc(CN2C[C@@H]3OCCN(CC4CCCC4)[C@@H]3C2)cn1 | -22.6
22 | Cc1ccc(N2C[C@H]3CCC[C@@H](CN(C)C)[C@H]3C2)nn1 | -24.5
23 | CS(=O)(=O)NC[C@H]1OC[C@@H]2CN(Cc3cccnc3)CC[C@@H]21 | 7.73
24 | O=C([C@H]1C[C@H]2OCC[C@H]2N(C(=O)c2ccccn2)C1)N1CCCCO1 | -25.9
25 | CC(=O)N1CCC(NC(=O)c2cc(S(N)(=O)=O)ccc2C)CC1 | -0.331
26 | CCn1c(SCC(=O)N2CCOCC2)nc2cc(C)[nH]c2c1=O | 11.1
27 | CC(=O)NCCNC(=O)c1sc(-c2ccc(Cl)s2)nc1C | 33.9
28 | CCC1=N[C@@]2(CC[C@@H]3CN(C(=O)Nc4ccccc4)C[C@@H]32)C(=O)N1C | 7.9
29 | Cc1cc2nc(SCC(=O)N3CCCC3)n(C)c(=O)c2[nH]1 | -2.84
30 | CNC(=O)CN1CCO[C@H]2CN(CC3CCOC3)C[C@H]21 (stereo partly specified) | -18.9
31 | O=c1[nH]c(NC2CCCC2)nc2nccc(-c3ccsc3)c12 | 43
32 | c1ccc2c(c1)CCN(c1ncnc3sc4c(c13)CCNC4)C2 | -23.8
